Of roughly 8,800 targets only a part is listed; those with a hit were picked by preference. About 0.5% of all pairs of compound and target were hits.
Assays:
Assay in all cases: log2 fold change, soluble protein after heating vs DMSO (PISA); higher = thermal stabilisation; K562 lysate, 10 uM; active = over 0.2 and 3.5 SD of the protein, either way, in both replicates (recomputed)
vemurafenib = compound: CCCS(=O)(=O)Nc1ccc(F)c(C(=O)c2c[nH]c3ncc(-c4ccc(Cl)cc4)cc23)c1F [vemurafenib]
Summary of the method: (§1)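 Quantification was by TMTpro 16plex LC-MS/MS with equalised channel sums, applied to the supernatant after 21,000xg for 90 min. Samples were crude K562 extract at 1 mg/mL protein in PBS pH 7.4 with 1 mM MgCl2, treated with 10 μM compound for 30 min, heated for 3 min across 48°C-58°C, pooled and brought to 0.5% NP-40 at 4°C. Values are log-two fold changes in thermal stability relative to solvent controls, from duplicates.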

[1] = compound: CCCS(=O)(=O)Nc1ccc(F)c(C(=O)c2c[nH]c3ncc(Cl)cc23)c1F
Summary of the method: as §1

barasertib = compound: CCN(CCCOc1ccc2c(Nc3cc(CC(=O)Nc4cccc(F)c4)[nH]n3)ncnc2c1)CCOP(=O)(O)O [barasertib]
Summary of the method: as §1

[2] = compound: CC[C@@H]1C(=O)N(C)c2cnc(Nc3ccc(C(=O)NC4CCN(C)CC4)cc3OC)nc2N1C1CCCC1
Summary of the method: as §1

volasertib = compound: CC[C@@H]1C(=O)N(C)c2cnc(Nc3ccc(C(=O)N[C@H]4CC[C@H](N5CCN(CC6CC6)CC5)CC4)cc3OC)nc2N1C(C)C [volasertib]
Summary of the method: as §1

[3] = compound: CCn1c(C(=O)N(C2CC2)C2CC2)cc2c3c(ncn3C)c(Nc3cc(C)n(C)n3)nc21
Summary of the method: as §1

[4] = compound: CCn1cc(-c2ccnc3[nH]c(-c4cccc(CN(C)C)c4)cc23)c(-c2ccc(NC(=O)N(C)C)cc2)n1
Summary of the method: as §1

[5] = compound: CN1CCC(CNc2ccc3ncc(-c4cccc(OC(F)(F)F)c4)n3n2)CC1
Summary of the method: as §1

saracatinib = compound: CN1CCN(CCOc2cc(OC3CCOCC3)c3c(Nc4c(Cl)ccc5c4OCO5)ncnc3c2)CC1 [saracatinib]
Summary of the method: as §1

sotrastaurin = compound: CN1CCN(c2nc(C3=C(c4c[nH]c5ccccc45)C(=O)NC3=O)c3ccccc3n2)CC1 [sotrastaurin]
Summary of the method: as §1

alvocidib = compound: CN1CC[C@H](c2c(O)cc(O)c3c(=O)cc(-c4ccccc4Cl)oc23)[C@H](O)C1 [alvocidib]
Summary of the method: as §1

Tubastatin A = compound: CN1CCc2c(c3ccccc3n2Cc2ccc(C(=O)NO)cc2)C1 [Tubastatin A]
Summary of the method: as §1

[6] = compound: CNC(=O)C1=CC=CC=C1NC2=NC(=NC=C2Cl)NC3=C(C=C(C=C3)N4CCOCC4)OC
Summary of the method: as §1

defactinib = compound: CNC(=O)c1ccc(Nc2ncc(C(F)(F)F)c(NCc3nccnc3N(C)S(C)(=O)=O)n2)cc1 [defactinib]
Summary of the method: as §1

[7] = compound: CNc1nc(-c2ccc3c(N)n[nH]c3c2)cc(N2C[C@@H](C(=O)NC3CCCCC3)CC[C@H]2C)n1
Summary of the method: as §1

encorafenib = compound: COC(=O)N[C@@H](C)CNc1nccc(-c2cn(C(C)C)nc2-c2cc(Cl)cc(NS(C)(=O)=O)c2F)n1 [encorafenib]
Summary of the method: as §1

[8] = compound: COC(=O)[C@H](CCSC)NC(=O)C1=C(C=C(C=C1)NC[C@H](CS)N)C2=CC=CC=C2
Summary of the method: as §1

alisertib = compound: COc1cc(Nc2ncc3c(n2)-c2ccc(Cl)cc2C(c2c(F)cccc2OC)=NC3)ccc1C(=O)O [alisertib]
Summary of the method: as §1

[9] = compound: COc1cc2nc(-c3cc(F)ccc3O)nc(N[C@@H]3CNC[C@H]3C(C)(C)O)c2cc1OC
Summary of the method: as §1

gefitinib = compound: COc1cc2ncnc(Nc3ccc(F)c(Cl)c3)c2cc1OCCCN1CCOCC1 [gefitinib]
Summary of the method: as §1

Measured: log2 fold change

USP48 (UniProt Q86UV5)
inactive: vemurafenib 0.043 | [1] 0.074 | barasertib -0.024 | [2] 0.047 | volasertib -0.102 | [3] -0.057 | [5] 0.146 | saracatinib -0.021 | sotrastaurin -0.12 | alvocidib -0.193 | Tubastatin A -0.069 | [6] 0.123 | defactinib 0.024 | [7] 0.054 | encorafenib -0.016 | [8] 0.018 | alisertib -0.015 | [9] 0.09 | gefitinib -0.069
active: [4] -0.821

YME1L1 (UniProt Q96TA2)
active: [8] -0.301
inactive: vemurafenib 0.01 | [1] 0.011 | barasertib 0.036 | [2] -0.008 | volasertib -0.02 | [3] 0.035 | [4] 0.181 | [5] -0.088 | saracatinib 0.037 | sotrastaurin 0.055 | alvocidib 0.018 | Tubastatin A 0.048 | [6] 0.011 | defactinib 0.018 | [7] -0.061 | encorafenib 0.05 | alisertib -0.016 | [9] 0.028 | gefitinib 0.042

VPS41 (UniProt P49754)
inactive: vemurafenib -0.018 | [1] -0.016 | barasertib 0.085 | [2] 0.005 | volasertib -0.078 | [3] 0.06 | [4] 0.074 | [5] -0.054 | saracatinib 0.002 | sotrastaurin 0.058 | alvocidib 0.068 | Tubastatin A -0.128 | [6] 0.03 | defactinib 0.006 | [7] -0.055 | encorafenib 0.019 | [8] -0.072 | alisertib -0.043 | [9] 0.006 | gefitinib -0.004

UNC45A (UniProt Q9H3U1)
inactive: vemurafenib 0.013 | [1] 0.012 | barasertib 0.018 | [2] -0.022 | volasertib -0.039 | [3] 0.025 | [4] 0.02 | [5] -0.081 | saracatinib 0.017 | sotrastaurin -0.001 | alvocidib -0.017 | Tubastatin A -0.146 | [6] 0 | defactinib 0.018 | [7] -0.011 | encorafenib -0.003 | [8] 0.044 | alisertib 0.006 | [9] 0.001 | gefitinib -0.02

VTN (UniProt P04004)
Sequence of UniProt P04004 (P04004 whole entry, looked up): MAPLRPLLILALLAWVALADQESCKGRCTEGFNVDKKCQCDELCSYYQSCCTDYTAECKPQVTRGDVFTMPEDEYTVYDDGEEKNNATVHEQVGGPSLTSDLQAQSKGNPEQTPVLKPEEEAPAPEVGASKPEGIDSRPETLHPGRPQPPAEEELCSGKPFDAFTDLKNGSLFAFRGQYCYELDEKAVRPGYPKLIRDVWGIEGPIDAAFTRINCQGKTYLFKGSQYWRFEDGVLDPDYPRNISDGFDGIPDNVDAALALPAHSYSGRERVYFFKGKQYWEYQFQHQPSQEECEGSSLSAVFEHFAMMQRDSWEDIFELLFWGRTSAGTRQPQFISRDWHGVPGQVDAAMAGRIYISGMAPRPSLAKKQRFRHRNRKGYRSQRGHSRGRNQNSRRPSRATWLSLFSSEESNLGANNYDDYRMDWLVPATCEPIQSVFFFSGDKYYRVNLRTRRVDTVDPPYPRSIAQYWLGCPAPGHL
inactive: vemurafenib 0.029 | [1] 0.058 | barasertib 0.043 | [2] 0.063 | volasertib -0.001 | [3] 0.011 | [5] 0.289 | saracatinib 0.075 | sotrastaurin -0.012 | alvocidib -0.112 | Tubastatin A -0.012 | [6] -0.095 | defactinib 0.104 | [7] -0.061 | encorafenib 0.089 | [8] -0.074 | alisertib -0.041 | [9] 0.014 | gefitinib 0.009
active: [4] -0.615

ZMYM1 (UniProt Q5SVZ6)
active: [4] -0.272
inactive: vemurafenib 0.011 | [1] -0.017 | barasertib 0.05 | [2] -0.033 | volasertib -0.124 | [3] 0.017 | [5] 0.127 | saracatinib 0.013 | sotrastaurin 0.05 | alvocidib -0.162 | Tubastatin A -0.098 | [6] 0.071 | defactinib -0.035 | [7] 0.067 | encorafenib 0.063 | [8] -0.038 | alisertib -0.008 | [9] 0.03 | gefitinib 0.009

XPO6 (UniProt Q96QU8)
inactive: vemurafenib 0.033 | [1] 0.013 | barasertib 0.062 | [2] -0.03 | volasertib -0.058 | [3] -0.049 | [4] 0.448 | [5] 0.071 | saracatinib -0.007 | sotrastaurin 0 | alvocidib -0.058 | Tubastatin A -0.09 | [6] -0.048 | defactinib -0.025 | [7] -0.05 | encorafenib -0.006 | [8] 0.021 | alisertib 0.036 | [9] 0.031 | gefitinib 0.067

USE1 (UniProt Q9NZ43)
Sequence of UniProt Q9NZ43 (Q9NZ43 whole entry, looked up): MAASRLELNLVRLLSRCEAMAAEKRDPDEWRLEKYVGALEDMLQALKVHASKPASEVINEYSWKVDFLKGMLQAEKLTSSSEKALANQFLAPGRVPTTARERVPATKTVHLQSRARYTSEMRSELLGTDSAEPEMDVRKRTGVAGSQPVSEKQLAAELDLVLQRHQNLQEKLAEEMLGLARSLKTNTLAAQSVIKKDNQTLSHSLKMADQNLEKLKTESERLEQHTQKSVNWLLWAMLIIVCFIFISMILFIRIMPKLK
inactive: vemurafenib -0.071 | [1] -0.049 | barasertib 0.021 | [2] 0.036 | volasertib 0.04 | [3] 0.093 | [4] 0.002 | [5] -0.103 | saracatinib -0.02 | sotrastaurin 0.017 | alvocidib 0.019 | Tubastatin A -0.054 | [6] -0.002 | defactinib 0.064 | [7] 0.015 | encorafenib 0.067 | [8] -0.037 | alisertib -0.059 | [9] 0.039 | gefitinib -0.026

YRDC (UniProt Q86U90)
Sequence of UniProt Q86U90 (Q86U90 whole entry, looked up): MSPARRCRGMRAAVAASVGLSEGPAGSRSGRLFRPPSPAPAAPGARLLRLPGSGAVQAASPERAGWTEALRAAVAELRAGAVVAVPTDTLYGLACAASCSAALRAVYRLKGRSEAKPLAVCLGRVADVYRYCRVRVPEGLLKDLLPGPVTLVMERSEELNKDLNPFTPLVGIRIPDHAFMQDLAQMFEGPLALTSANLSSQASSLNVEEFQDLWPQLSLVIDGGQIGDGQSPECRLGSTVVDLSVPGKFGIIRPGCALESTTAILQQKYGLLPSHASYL
inactive: vemurafenib 0.03 | [1] 0.093 | barasertib 0.019 | [2] 0.04 | volasertib -0.005 | [3] -0.045 | [4] -0.019 | [5] 0.089 | saracatinib -0.043 | sotrastaurin -0.002 | alvocidib 0.015 | Tubastatin A -0.006 | [6] 0.044 | defactinib -0.023 | [7] 0.043 | encorafenib 0.003 | [8] -0.1 | alisertib -0.014 | [9] -0.004 | gefitinib -0.001

ZNF451 (UniProt Q9Y4E5)
inactive: vemurafenib -0.013 | [1] 0.02 | barasertib 0.019 | [2] 0.066 | volasertib -0.063 | [3] -0.022 | [4] -0.047 | [5] -0.048 | saracatinib 0.039 | sotrastaurin 0.002 | alvocidib -0.011 | Tubastatin A -0.121 | [6] 0.027 | defactinib 0 | [7] -0.014 | encorafenib -0.03 | [8] 0.07 | alisertib 0.008 | [9] -0.012 | gefitinib -0.009

WDR62 isoform 4 (UniProt O43379)
Sequence of UniProt O43379 (O43379 whole entry, looked up): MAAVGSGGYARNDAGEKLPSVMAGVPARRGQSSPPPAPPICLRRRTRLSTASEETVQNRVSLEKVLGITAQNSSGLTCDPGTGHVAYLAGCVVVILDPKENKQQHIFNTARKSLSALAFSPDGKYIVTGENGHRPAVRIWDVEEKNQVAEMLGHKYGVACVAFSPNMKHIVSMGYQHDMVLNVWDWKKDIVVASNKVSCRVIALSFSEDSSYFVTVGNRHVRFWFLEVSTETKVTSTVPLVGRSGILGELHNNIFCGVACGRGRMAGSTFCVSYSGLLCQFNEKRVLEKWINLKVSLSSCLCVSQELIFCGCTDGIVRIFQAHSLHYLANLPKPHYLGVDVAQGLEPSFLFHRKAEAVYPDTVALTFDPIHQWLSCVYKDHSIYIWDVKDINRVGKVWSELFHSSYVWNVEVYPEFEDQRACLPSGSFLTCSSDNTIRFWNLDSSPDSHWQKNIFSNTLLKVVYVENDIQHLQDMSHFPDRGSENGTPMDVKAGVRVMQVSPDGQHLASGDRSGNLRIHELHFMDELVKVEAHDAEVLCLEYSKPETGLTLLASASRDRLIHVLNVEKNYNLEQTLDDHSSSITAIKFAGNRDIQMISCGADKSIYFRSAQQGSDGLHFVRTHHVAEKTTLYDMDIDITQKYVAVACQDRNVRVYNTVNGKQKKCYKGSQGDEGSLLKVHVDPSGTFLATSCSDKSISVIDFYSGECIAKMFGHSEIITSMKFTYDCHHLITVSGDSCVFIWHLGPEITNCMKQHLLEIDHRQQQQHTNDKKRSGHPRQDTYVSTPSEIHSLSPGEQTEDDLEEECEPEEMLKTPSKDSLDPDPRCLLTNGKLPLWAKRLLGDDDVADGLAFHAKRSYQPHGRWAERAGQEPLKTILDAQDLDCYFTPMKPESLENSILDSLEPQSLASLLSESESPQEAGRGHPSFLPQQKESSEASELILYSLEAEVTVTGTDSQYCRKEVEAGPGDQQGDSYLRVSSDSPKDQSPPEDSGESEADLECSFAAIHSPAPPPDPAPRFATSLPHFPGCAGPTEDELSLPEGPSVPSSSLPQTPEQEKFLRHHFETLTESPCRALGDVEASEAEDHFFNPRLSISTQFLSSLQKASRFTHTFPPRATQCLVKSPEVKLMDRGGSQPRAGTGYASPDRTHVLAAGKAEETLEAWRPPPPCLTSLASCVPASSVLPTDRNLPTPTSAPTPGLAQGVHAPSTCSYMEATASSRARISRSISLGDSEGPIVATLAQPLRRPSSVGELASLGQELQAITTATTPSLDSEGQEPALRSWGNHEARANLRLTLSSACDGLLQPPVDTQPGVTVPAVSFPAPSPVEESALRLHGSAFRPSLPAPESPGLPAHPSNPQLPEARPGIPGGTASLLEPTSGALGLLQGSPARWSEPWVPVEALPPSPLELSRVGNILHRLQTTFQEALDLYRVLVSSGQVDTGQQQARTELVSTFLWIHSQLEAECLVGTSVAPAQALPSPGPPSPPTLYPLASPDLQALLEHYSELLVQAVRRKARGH
inactive: vemurafenib 0.004 | [1] 0.065 | barasertib 0.031 | [2] -0.063 | volasertib 0 | [3] 0.003 | [4] -0.009 | [5] -0.044 | saracatinib 0.04 | sotrastaurin 0.031 | alvocidib 0.018 | Tubastatin A -0.132 | [6] 0.012 | defactinib -0.007 | [7] 0.048 | encorafenib 0.054 | [8] -0.01 | alisertib 0.005 | [9] 0.052 | gefitinib 0.013

ZNF609 (UniProt O15014)
Sequence of UniProt O15014 (O15014 whole entry, looked up): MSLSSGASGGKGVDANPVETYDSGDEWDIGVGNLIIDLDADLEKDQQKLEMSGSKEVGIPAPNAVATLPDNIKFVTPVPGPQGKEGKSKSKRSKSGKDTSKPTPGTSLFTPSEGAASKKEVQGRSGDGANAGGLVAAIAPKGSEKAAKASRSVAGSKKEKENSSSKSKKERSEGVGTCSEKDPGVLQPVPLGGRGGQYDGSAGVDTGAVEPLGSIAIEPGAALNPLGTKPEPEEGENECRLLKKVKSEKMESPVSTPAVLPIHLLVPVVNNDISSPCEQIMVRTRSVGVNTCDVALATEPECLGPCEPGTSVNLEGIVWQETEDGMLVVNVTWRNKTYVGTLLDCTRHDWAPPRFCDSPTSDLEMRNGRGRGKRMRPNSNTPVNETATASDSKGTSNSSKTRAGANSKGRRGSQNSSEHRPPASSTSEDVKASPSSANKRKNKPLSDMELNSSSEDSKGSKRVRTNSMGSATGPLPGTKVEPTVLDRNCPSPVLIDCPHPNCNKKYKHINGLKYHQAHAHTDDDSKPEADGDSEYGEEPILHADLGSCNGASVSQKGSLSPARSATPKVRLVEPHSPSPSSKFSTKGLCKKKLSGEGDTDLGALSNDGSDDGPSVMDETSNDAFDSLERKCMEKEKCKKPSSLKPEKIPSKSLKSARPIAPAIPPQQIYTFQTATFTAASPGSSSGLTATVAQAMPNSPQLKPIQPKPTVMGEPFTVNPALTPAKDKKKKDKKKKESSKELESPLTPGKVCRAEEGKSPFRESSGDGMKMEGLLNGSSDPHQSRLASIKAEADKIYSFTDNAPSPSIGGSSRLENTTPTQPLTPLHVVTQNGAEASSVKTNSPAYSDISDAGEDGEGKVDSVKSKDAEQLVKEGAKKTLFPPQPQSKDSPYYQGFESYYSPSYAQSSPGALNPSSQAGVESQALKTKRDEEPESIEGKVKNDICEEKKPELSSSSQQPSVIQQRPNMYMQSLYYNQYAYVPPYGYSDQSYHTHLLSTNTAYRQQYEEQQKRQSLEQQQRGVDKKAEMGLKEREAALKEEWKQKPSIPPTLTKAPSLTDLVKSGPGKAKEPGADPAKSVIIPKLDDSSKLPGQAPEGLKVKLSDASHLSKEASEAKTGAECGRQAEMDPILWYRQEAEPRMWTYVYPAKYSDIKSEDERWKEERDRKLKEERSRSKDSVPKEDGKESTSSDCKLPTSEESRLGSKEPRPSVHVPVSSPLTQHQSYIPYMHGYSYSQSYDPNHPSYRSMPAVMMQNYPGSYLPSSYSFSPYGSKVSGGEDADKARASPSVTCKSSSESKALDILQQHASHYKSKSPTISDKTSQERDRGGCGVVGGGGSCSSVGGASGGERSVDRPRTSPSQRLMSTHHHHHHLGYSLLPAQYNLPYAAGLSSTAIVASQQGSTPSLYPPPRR
inactive: vemurafenib 0.165 | [1] 0.033 | barasertib 0.027 | [2] 0.011 | volasertib 0.005 | [3] 0.022 | [4] -0.014 | [5] 0.064 | saracatinib 0.004 | sotrastaurin 0.013 | alvocidib -0.028 | Tubastatin A -0.044 | [6] 0.02 | defactinib -0.026 | [7] 0.074 | encorafenib 0.002 | [8] 0.013 | alisertib -0.01 | [9] 0.018 | gefitinib -0.002

USP9X (UniProt Q93008)
inactive: vemurafenib -0.013 | [1] 0.014 | barasertib 0.038 | [2] -0.065 | volasertib -0.053 | [3] 0.033 | [4] -0.042 | [5] -0.036 | saracatinib 0.03 | sotrastaurin 0.007 | alvocidib -0.009 | Tubastatin A -0.114 | [6] 0.016 | defactinib 0.026 | [7] -0.04 | encorafenib 0.007 | [8] 0.023 | alisertib 0.016 | [9] 0.013 | gefitinib 0.002

WDR6 (UniProt Q9NNW5)
Sequence of UniProt Q9NNW5 (Q9NNW5 whole entry, looked up): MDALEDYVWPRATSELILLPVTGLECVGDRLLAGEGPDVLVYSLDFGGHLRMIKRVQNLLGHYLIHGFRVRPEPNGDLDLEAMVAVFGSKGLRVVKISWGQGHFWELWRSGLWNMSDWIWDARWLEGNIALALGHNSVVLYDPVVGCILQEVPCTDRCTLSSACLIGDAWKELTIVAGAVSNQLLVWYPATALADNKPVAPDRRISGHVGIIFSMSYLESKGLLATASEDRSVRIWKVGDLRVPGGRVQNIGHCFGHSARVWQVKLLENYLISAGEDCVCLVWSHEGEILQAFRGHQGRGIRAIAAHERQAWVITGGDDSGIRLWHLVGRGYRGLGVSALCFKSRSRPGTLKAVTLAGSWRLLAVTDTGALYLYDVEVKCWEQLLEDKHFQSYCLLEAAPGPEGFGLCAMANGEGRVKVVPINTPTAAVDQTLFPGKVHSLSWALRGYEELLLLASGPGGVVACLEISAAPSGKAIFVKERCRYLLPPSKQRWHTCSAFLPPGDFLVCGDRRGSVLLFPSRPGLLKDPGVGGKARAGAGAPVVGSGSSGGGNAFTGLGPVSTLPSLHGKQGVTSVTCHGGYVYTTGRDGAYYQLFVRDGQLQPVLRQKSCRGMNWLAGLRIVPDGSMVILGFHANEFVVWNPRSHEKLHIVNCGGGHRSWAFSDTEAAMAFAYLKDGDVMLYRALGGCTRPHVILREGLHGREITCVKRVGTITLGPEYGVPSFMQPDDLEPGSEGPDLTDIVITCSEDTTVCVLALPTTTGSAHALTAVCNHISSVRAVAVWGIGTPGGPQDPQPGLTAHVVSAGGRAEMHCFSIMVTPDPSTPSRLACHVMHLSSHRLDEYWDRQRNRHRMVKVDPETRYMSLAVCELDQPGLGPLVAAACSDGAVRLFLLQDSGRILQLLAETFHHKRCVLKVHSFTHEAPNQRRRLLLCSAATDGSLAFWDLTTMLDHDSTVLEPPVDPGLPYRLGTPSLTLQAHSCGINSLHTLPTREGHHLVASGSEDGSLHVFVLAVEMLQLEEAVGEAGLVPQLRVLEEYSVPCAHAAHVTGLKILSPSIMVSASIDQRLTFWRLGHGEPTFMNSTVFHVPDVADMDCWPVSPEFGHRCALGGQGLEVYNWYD
inactive: vemurafenib 0.008 | [1] -0.007 | barasertib 0.013 | [2] -0.006 | volasertib -0.029 | [3] -0.009 | [4] -0.053 | [5] 0.033 | saracatinib 0.01 | sotrastaurin 0.116 | alvocidib -0.009 | Tubastatin A -0.077 | [6] -0.004 | defactinib 0.003 | [7] -0.011 | encorafenib 0.015 | [8] 0.031 | alisertib 0.005 | [9] 0.016 | gefitinib -0.013

ZMYM2 (UniProt Q9UBW7)
inactive: vemurafenib 0.004 | [1] 0.101 | barasertib -0.016 | [2] -0.034 | volasertib -0.253 | [3] -0.119 | [4] 0.025 | [5] -0.196 | saracatinib 0.018 | sotrastaurin -0.008 | alvocidib 0.076 | Tubastatin A -0.155 | [6] 0.003 | defactinib 0.121 | [7] -0.021 | encorafenib -0.214 | [8] -0.018 | alisertib -0.077 | [9] 0.087 | gefitinib 0.06

YLPM1 (UniProt P49750)
inactive: vemurafenib 0.062 | [1] 0.005 | barasertib 0.032 | [2] 0.069 | volasertib -0.019 | [3] -0.018 | [4] 0.165 | [5] -0.085 | saracatinib 0.033 | sotrastaurin 0.012 | alvocidib 0.061 | Tubastatin A -0.041 | [6] 0.01 | defactinib 0.041 | [7] 0.131 | encorafenib 0.049 | [8] -0.09 | alisertib -0.033 | [9] 0 | gefitinib -0.086

Source: the supplement of paper PMC10849652
